Screening results deposited in PubChem BioAssay by several laboratories.
Sampled rows, rich in hits. Any-hit rate of the full collection: about 5.7%.
FAS-TE inh – inhibitors of human fatty acid synthase thioesterase domain | 360,000 tested, 0.67% active | P49327 | inhibition, % at 15 µM | recombinant FAS-TE, OMFH fluorogenic substrate, fluorescence endpoint | AID 602261;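 active = compounds whose normalised, plate-corrected inhibition of enzyme fluorescence in the single-dose primary screen is 50% or more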;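 note: 0% = DMSO with enzyme and 100% = substrate without enzyme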
Myeloid diff 2 – myeloid differentiation induction. ER-HoxA9 myeloid progenitors, lysozyme-GFP differentiation, flow cytometry. calls only at 10 µM. 360,000 tested, 1% active;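 active = normalized GFP-positive differentiation at or above the plate's own cutoff, the solvent-only control mean plus 3 SD; inconclusive = no clear call, values can overlap the other calls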;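 note: cells exposed to compound for four days before flow analysis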
GRIN3A LBD mod – NR3A (human) ligand-binding domain modulation. NR3A LBD differential scanning fluorimetry, Tm shift; 0% = protein alone, 100% = glycine-bound protein. Tm shift relative to glycine control, % at 25 µM. 340,000 tested, 2.5% active;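 active = melting temperature shift of at least 10% of the positive control shift, at one fixed dose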
MPTP inh – blocks calcium-induced mitochondrial swelling. isolated mouse mitochondria, Ca2+ swelling absorbance, 30 min. inhibition, % at 10 µM. 360,000 tested, 1.4% active;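 active = inhibition of 50% or more, scaled per plate between neutral and stimulator controls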;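 note: 0% = DMSO wells given calcium and 100% = 1 mM EGTA wells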
rCAG RNA binder – binds r(CAG) RNA repeats; r(CAG) RNA repeat, TO-PRO-1 dye displacement fluorescence; inhibition, % at 3 µM; 370,000 tested, 1.3% active;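 active = inhibition above the plate cutoff, the mean of all test compounds on that plate plus 3 SD, cut at about 35% in these data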;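 note: 0% = DMSO alone and 100% = 100 µM mitoxantrone as full dye displacement; higher means more dye released from RNA so lower well fluorescence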
Rh123 counter – mitochondrial membrane potential, counter-screen | shares compounds with MPTP inh | isolated mitochondria, Rhodamine 123 fluorescence | inhibition, % at 10 µM | 5,000 tested, 78% active; in the data active = inhibition above about 22%;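 note: 0% = DMSO vehicle and 100% = positive control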
MPTP swell DR – MPTP inhibition, dose response swelling confirmation; IC50, µM; isolated mitochondria swelling, absorbance; 780 tested, 58% active; shares compounds with MPTP inh; in the data active = IC50 below about 20 µM
MPTP cs DR – counter-screen for mitochondrial permeability transition pore inhibitors, dose response; shares compounds with MPTP inh; isolated mitochondria counterscreen, fluorescence read-out; IC50, µM; 780 tested, 49% active; in the data active = IC50 below about 80 µM
* = called active by the depositor; i = inactive; ? = inconclusive; / = no result shown; + = active, no number; ! = not confirmed by another sample.

SMILES	FAS-TE inh	Myeloid diff 2	GRIN3A LBD mod	MPTP inh	rCAG RNA binder	Rh123 counter	others
Cn1ncc2c(N3CCN(c4ccc(Cl)c(Cl)c4)CC3)ncnc21	16	i	1	88*	-2	99*
COc1ccc2oc(C(=O)OCC(=O)NC(C)c3ccccc3)c(C)c2c1 (stereo not drawn)	0	i	-2	-1	4	/
CCN(CC)S(=O)(=O)c1cccc(NC(=O)CNc2cccc(S(=O)(=O)N3CCOCC3)c2)c1	1	/	-2	72*	/	97*
OC(COCC(F)(F)C(F)(F)C(F)(F)C(F)F)Cn1c2ccc(Cl)cc2c2cc(Cl)ccc21 (stereo not drawn)	56*	?	19*	80*	/	52*
N#CCc1ccc(NC(=O)Nc2cccc(Cl)c2)cc1	11	i	26*	90*	2	107*
C[N+]1(C)CCCC(OC(=O)C(O)(c2ccccc2)c2ccccc2)C1 (stereo not drawn)	-6	i	1	-2	4	/
CC1CCN(S(=O)(=O)N2CCN(C(=O)c3ccc4c(c3)OCO4)CC2)CC1	-1	i	0	-2	-4	/
Cc1cccc2cc(/C=N/NC(=O)c3ccccc3O)c(Cl)nc12	8	i	29*	91*	6	80*
COc1ccc(-c2nc3ccc(C)cn3c2NCc2ccccc2)cc1SC1CCCCC1	17	i	-40	98*	/	95*
COc1cc([N+](=O)[O-])cc(/C=N/NC(=O)c2ccc(C)nc2)c1O	17	i	-5	-14	7	/
CO/N=C/c1ccc(N2CCN(C(=O)c3ccc(Cl)cc3Cl)CC2)c([N+](=O)[O-])c1	23	i	-8	78*	-1	60*
C[C@H]1[C@H](c2ccccc2)C[C@@H](C(=O)O)C1(C)C	-15	i	3	-1	2	/
O=C1c2c(O)ccc(O)c2C(=O)c2c(NCCNCCO)ccc(NCCNCCO)c21	-1	?	-1	106*!	54*!	-45
OC1OC2COC(c3ccccc3)OC2C(O)C1O (stereo not drawn)	/	/	/	/	0	/
Cc1cccc(NS(=O)(=O)c2ccc(Cl)cc2)n1	-3	i	1	-1	-2	/
Cc1cc(Oc2cccnc2)ccc1NC(=O)Cc1c(C)[nH]c2ccccc12	/	/	/	/	7	/
COC(=O)[C@]12C[C@H](CC(=O)NCc3cccs3)C(=O)N(Cc3cccc4ccccc34)C1=C[C@H](C(C)C)O[C@@H]2C1CC1	/	/	/	/	5	/
Cc1ccc(N2C(=O)CC(N3CCN(c4ccccn4)CC3)C2=O)cc1 (stereo not drawn)	-7	i	2	0	-3	/
O=C(CCCCCCN1C(=O)c2ccccc2C1=O)Nc1nccs1	0	i	2	66*	-7	-1	MPTP swell DR=>100;MPTP cs DR=>80
CC(C)(C)C(=O)OCOP(=O)(COCCn1cnc2c(N)ncnc21)OCOC(=O)C(C)(C)C	/	/	/	/	-2	/
COC(=O)C1=C(C)N(Cc2cccc(C(F)(F)F)c2)C(=NCc2cc(OC)c(OC)c(OC)c2)NC1c1cccc(F)c1 (stereo not drawn)	/	/	/	/	5	/
CCCCNc1c(-c2ccc(OC)c(SC3CCCCC3)c2)nc2ccc(C)cn12	23	?	-15	76*!	6	98*
Cc1cn2c(N)c(C=C3C=C(Cl)C(=O)C(Cl)=C3)c(=O)nc2s1	-11	i	0	87*	3	83*
OC(CN1CCN(c2cccc(C(F)(F)F)c2)CC1)c1c[nH]c2ccccc12 (stereo not drawn)	11	i	0	53*	2	-22	MPTP swell DR=>100;MPTP cs DR=72*
COC(=O)N1C(=O)[C@@](Cc2ccccc2)(c2ccccc2)N1C(=O)OC	11	i	4	0	7	/
SMILES	FAS-TE inh	Myeloid diff 2	GRIN3A LBD mod	MPTP inh	rCAG RNA binder	Rh123 counter	others
CC(C)(C)C(=O)NC(=S)NNC(=O)c1sc2ccccc2c1Cl	-3	i	-5	61*	/	21*
O=C(Cc1c[nH]c2ccccc12)Nc1ccc(Nc2cccnc2)cc1	/	/	/	/	3	/
Cc1ccc(NC(=O)Nc2cccc([N+](=O)[O-])c2)cc1F	43	i	34*	105*	20	70*
COc1ccc(C(=O)N2CCC(O)(c3ccc(Cl)cc3)CC2)cc1OC	-3	i	-1	2	-2	/
Cc1ccc(N2CC(C(=O)N3CCC(C(=O)Nc4ccc(Br)cc4)CC3)CC2=O)cc1 (stereo not drawn)	2	i	-17	0	2	/
O=C(CSC1CC(=O)N(CC(c2ccccc2)c2ccccc2)C1=O)Nc1ccc(Cl)cc1 (stereo not drawn)	24	i	9	75*	6	79*
O=C(Nc1ccc(Cl)c([N+](=O)[O-])c1)ONC1=NCCCCC1	4	i	0	82*	4	91*
COc1ccc(Cl)cc1C(=O)NNC(=S)NC(=O)c1cc(-c2ccccc2)nc2ccccc12	11	i	6	36	3	/
C=CCCC1CN(Cc2ccc(OC)cc2)S(=O)(=O)c2c(cccc2N2CCCC2)O1 (stereo not drawn)	/	/	/	/	4	/
CC1(C(=O)Nc2ccc3c(c2)OCO3)CCN1C(=O)Cc1ccc(-c2ccccc2)cc1 (stereo not drawn)	27	i	/	74*	2	96*
CCOC(=O)c1cc2c(C)n(-c3ccc(C)cc3)c(C)c2ccc1=O	-4	i	-1	82*	0	35*
CCC(CC)C(=O)NCCN1CCN(C(=O)C(CC)CC)CC1	-9	i	0	1	-4	/
O=C(Nc1ccc(Cl)cc1)C1=Cc2cc(Cl)ccc2OC1	29	i	26*	99*	7	113*
COc1cccc(C(=O)N2CCN(Cc3ccccc3Br)CC2)c1	0	i	0	1	-6	/
COc1ccc2c(c1)-c1ccccc1S(=O)(=O)N(C)C2	-7	i	-2	-1	1	/
COc1ccc(N(CC(=O)Nc2ccc(F)c(Cl)c2)S(=O)(=O)c2c(C)noc2C)cc1	27	i	16*	69*	7	78*
COc1ccc(Oc2ccc(C(F)(F)F)cc2NC(=O)c2ccc(F)cc2)cc1	33	i	2	9	3	/
Cc1sc2ncnc(N3CCN(CCOc4ccc(Cl)cc4)CC3)c2c1C	35	+	-10	100*	-2	102*
CCN(Cc1ccccc1)CC(O)COC(c1ccc(OC)cc1)c1ccc(OC)cc1 (stereo not drawn)	7	i	-4	79*	6	0	MPTP swell DR=>100;MPTP cs DR=54*
CC(=O)CCN1CCSCCS1(=O)=O	/	/	/	/	1	/
Cc1cccc(N(C)S(=O)(=O)c2csc(C(N)=O)c2)c1	0	i	0	2	-3	/
O=C(Nc1ccc(Cl)c(Cl)c1)C1CC(=O)N(c2ccc(Br)cc2)C1 (stereo not drawn)	44	i	28*	63*	4	87*
